Assay outcomes: PubChem, several laboratories
Sampled rows, rich in hits. Any-hit rate of the full collection: about 3%.
Rv3671c inh: Rv3671c (M. tuberculosis) protease inhibition; P9WHR9; inhibition, % at 5.96 µM; actives 0.048% (n = 320,000); in the data active = inhibition above about 38%;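 also: extracellular domain of Rv3671c used as enzyme; 0% = enzyme with DMSO and 100% = no enzyme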
Target sequence (P9WHR9 whole entry, looked up, the tested form may be a part): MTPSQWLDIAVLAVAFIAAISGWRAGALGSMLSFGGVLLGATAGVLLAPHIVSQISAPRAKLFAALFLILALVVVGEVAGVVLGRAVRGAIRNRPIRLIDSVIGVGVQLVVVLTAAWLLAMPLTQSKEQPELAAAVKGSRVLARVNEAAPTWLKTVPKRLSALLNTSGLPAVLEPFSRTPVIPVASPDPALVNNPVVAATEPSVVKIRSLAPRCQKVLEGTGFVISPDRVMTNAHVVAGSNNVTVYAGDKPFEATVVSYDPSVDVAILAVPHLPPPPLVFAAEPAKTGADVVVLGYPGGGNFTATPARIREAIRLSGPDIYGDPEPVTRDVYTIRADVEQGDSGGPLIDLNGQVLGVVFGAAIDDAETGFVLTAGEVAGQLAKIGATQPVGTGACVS
GDH-TPI counter-1: inhibits GDH-TPI coupling enzymes, artifact for Mtb FBA screen. GDH-TPI coupled enzyme counterscreen, NADH absorbance. inhibition, % at 4.8 µM. actives 1.2% (n = 360,000); in the data active = inhibition above about 30%;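 also: 0% = DMSO wells and 100% = wells lacking the enzyme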
Mtb FBA inh: inhibitors of M. tuberculosis fructose-bisphosphate aldolase; purified M. tuberculosis FBA, fluorescence read-out; inhibition, % at 1 µM; actives 2.3% (n = 360,000); P9WQA3;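 also: 0% = vehicle and 100% = reference inhibitor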
BioA inh: blocks M. tuberculosis BioA enzyme activity | purified M. tuberculosis BioA enzyme, plate reader | inhibition, % at 9.99 µM | actives 0.096% (n = 360,000); in the data active = inhibition above about 40%
FadD28 binding: M. tuberculosis FadD28 bisubstrate binding inhibition. inhibition, % at 12.5 µM. AID 588549. FadD28 bisubstrate probe binding, fluorescence polarization. actives 0.22% (n = 360,000); in the data active = inhibition above about 8.5%, passing the limit was not always enough
Mtb FBA confirm: Mtb FBA inhibition, confirmed | shares compounds with Mtb FBA inh | purified M. tuberculosis FBA, fluorescence read-out | inhibition, % at 1 µM | actives 78% (n = 5,600);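 also: 0% = vehicle wells and 100% = reference inhibitor wells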
GDH-TPI counter-2: GDH-TPI inhibition counter-screen for FBA inhibitors; shares compounds with Mtb FBA inh; GDH-TPI coupled enzyme counterscreen, fluorescence; inhibition, % at 1 µM; actives 81% (n = 5,600); in the data active = inhibition above about 10%
Active calls of the source: *; · = no result shown; + = active, no number. Rule as the data show it, unless noted: active = inhibition above about 27%; inactive = the rest.

SMILES	Rv3671c inh	GDH-TPI counter-1	Mtb FBA inh	BioA inh	FadD28 binding	Mtb FBA confirm	GDH-TPI counter-2
CCOC(=O)N1CCN(C(=O)COc2ccc3c(c2)C(=O)CC(C)(C)O3)CC1	-12	4	41*	·	-3	134*	114*
C[C@H](CO)N1C[C@H](C)[C@H](CN(C)Cc2ccc(C(=O)O)cc2)Oc2c(NC(=O)Nc3ccc4c(c3)OCO4)cccc2C1=O	·	·	·	2	·	·	·
O=C(O)c1ccc(N=N/C(=N\Nc2ccc(C(=O)O)cc2)c2ccccc2)cc1	14	11	-12	3	3	·	·
C[C@@H]1CCCCO[C@H](CN(C)C(=O)Nc2ccc(F)cc2)[C@@H](C)CN([C@H](C)CO)C(=O)c2cc(NS(=O)(=O)c3ccc(F)cc3)ccc2O1	·	·	·	0	·	·	·
CCOC(=O)c1[nH]c2cc(OC)c(OC)cc2c1NC(=O)C(C)N1CCN(Cc2ccccc2)CC1 (stereo unspecified)	5	14	47*	-1	0	+	+
CCOc1ccc(-c2nc(C#N)c(N3CCCCCC3)o2)cc1	0	14	100*	-1	0	46*	42*
O=C(Nc1cccc2ccccc12)N1CC=C(c2ccccc2)CC1	3	-1	33*	-1	0	55*	68*
Cc1ccccc1N(C(=O)c1snc(C(N)=O)c1N)C(C(=O)NC1CCCC1)c1ccco1 (stereo unspecified)	·	10	37*	1	·	134*	98*
Cc1ccc(S(=O)(=O)N(C)C[C@@H]2OCCCC[C@H](C)Oc3ccc(NC(=O)CCC(F)(F)F)cc3C(=O)N([C@H](C)CO)C[C@@H]2C)cc1	·	·	·	0	·	·	·
COc1ccc(OC)c(/C=N/NC(=O)c2c(C)nc3ccc(C)cn23)c1	-1	30	78*	-2	0	105*	88*
CCOC(=O)N1CCN(C(=O)Nc2cccc3ccccc23)CC1	-2	-5	31*	·	0	170*	156*
Cc1c(-c2ccccc2)nc(N)c(C#N)c1-c1ccco1	4	5	18	-2	-2	·	·
CCCNC(=O)N(C)C[C@@H]1Oc2cc(C#C[C@@H](C)O)ccc2S(=O)(=O)N([C@@H](C)CO)C[C@H]1C	·	·	·	2	·	·	·
O=C(Cc1cccs1)Nc1ccc(-c2nnc(-c3ccccc3)o2)cc1	6	10	2	-1	0	·	·
N#Cc1c(N)n(CCOC(=O)c2cccc([N+](=O)[O-])c2)c2nc3ccccc3nc12	2	19	15	-2	-2	·	·
O=C(C[C@@H]1CC[C@@H]2NC[C@@H](O)COC[C@H]2O1)NCc1ccc(Oc2ccccc2)cc1	·	·	·	-2	·	·	·
C[C@@H]1CN([C@@H](C)CO)C(=O)c2cccc(NC(=O)C3CCCCC3)c2O[C@H]1CN(C)C(=O)NC1CCCCC1	·	·	·	3	·	·	·
COc1ccc(S(=O)(=O)N(C)C[C@H]2Oc3ccc(NC(=O)CCC(F)(F)F)cc3CC(=O)N([C@@H](C)CO)C[C@H]2C)cc1	·	·	·	2	·	·	·
O=C(C[C@@H]1CC[C@H](NC(=O)CCN2CCCCC2)[C@@H](CO)O1)Nc1ccc(-c2ccccc2)cc1	·	·	·	1	·	·	·
COc1ccc(OC)c(/C=N/NC(=O)Cc2nc3ccccc3[nH]2)c1	-115	14	74*	-1	-3	51*	30*
CN1C(=O)c2cc(NC(=O)c3cc(F)cc(F)c3)ccc2OC[C@@H]2O[C@@H](CC(=O)O)CC[C@@H]21	·	·	·	-2	·	·	·
COCCNC(=S)N(CCO)Cc1cc2cc3c(cc2[nH]c1=O)OCO3	4	22	31*	-2	-1	122*	92*
c1ccc(Nc2c(-c3ccco3)nc3ccccn23)cc1	2	12	111*	-1	-1	99*	71*
CC/C(C)=N/N1C(=O)c2ccccc2NC1(C)CC (stereo unspecified)	5	9	38*	1	0	115*	127*
CCN(CC)C(=O)c1ccc2nc(-c3ccccc3)c(-c3ccccc3)nc2c1	-6	12	48*	·	-2	49*	40*
SMILES	Rv3671c inh	GDH-TPI counter-1	Mtb FBA inh	BioA inh	FadD28 binding	Mtb FBA confirm	GDH-TPI counter-2
Cc1cccn2c(=O)c3cc(S(=O)(=O)c4ccccc4)c(=N)n(Cc4cccnc4)c3nc12	-2	11	4	-3	0	·	·
Cn1nnnc1SCC(=O)Nc1ccc(Oc2ccccc2)cc1	-9	8	-2	-2	-4	·	·
CCOC(=O)C(NC(=O)c1ccccc1)=C(C)C	0	-1	0	-1	-4	·	·
COc1ccc(-c2cc(NC=O)c3ncc(-c4cccc(OC)c4)n3c2)cc1	·	7	0	-3	-2	·	·
Cc1ccc(-c2cc(C(=O)NCCCN3CCCC3)c3ccccc3n2)cc1C	-6	10	35*	2	-4	95*	57*
CCOC(=O)Nc1ccc2c(COC(=O)CN(C)S(=O)(=O)c3ccc(C)cc3)cc(=O)oc2c1	-16	13	79*	0	-1	41*	23*
Cc1cc(NC(=O)NCc2ccccc2)c(=O)n(Cc2ccc(F)cc2)c1	1	15	28*	-2	-1	98*	83*
COc1ccc(CNc2nc(C)cc(C)c2C#N)cc1	-4	19	29*	-2	-3	40*	26*
Cc1cc(=O)oc2cc(OCC(=O)OCC(=O)NC(C)C)ccc12	3	13	48*	-2	1	107*	85*
CCOC(=O)c1[nH]c2ccc(OC)cc2c1NC(=O)OC	-3	-1	38*	1	-2	+	146*
CCc1ccc(CN2C(=O)c3ccccc3C2C(=O)NC(C)CC)cc1 (stereo unspecified)	-2	5	105*	-1	0	48*	44*
Cc1cccn2c(=O)c3cc(C(=O)N(C)C)n(C)c3nc12	-3	20	49*	-1	0	93*	69*
Cc1ccc2cc(-c3noc(C(C)(C)C)n3)c(=O)[nH]c2c1	2	15	30*	0	1	65*	58*
CCOC(=O)Cc1c(C)nc2c(-c3ccccc3)c(-c3ccccc3)[nH]n2c1=O	4	16	72*	·	-2	58*	41*
CCOC(=O)c1[nH]c2ccc(OC)cc2c1N=CN(C)C	4	3	39*	-1	-4	+	175*
COc1ccccc1OC(C)C(=O)Nc1nc(-c2ccc(S(=O)(=O)N3CCOCC3)cc2)cs1 (stereo unspecified)	-21	1	3	0	-1	·	·
CCOc1cc(S(=O)(=O)N(CC)CC)c(OCC)cc1-n1cnnn1	4	10	28*	-1	-1	193*	137*
CCC(=O)N1[C@@H]2Cn3c(cccc3=O)[C@H]1[C@@H](C(=O)NC1CCC1)[C@@H]2CO	·	·	·	0	·	·	·
CCN1CCN(c2nc3c(C)cccn3c(=O)c2/C=C(\C#N)C(=O)NC)CC1	9	7	30*	0	1	32*	20*
Cc1ccc(Cn2c(N/N=C/c3ccncc3)nc3c2c(=O)n(C)c(=O)n3C)cc1	7	26	-6	13	-3	·	·
O=C(Oc1cncc(Cl)c1)c1sccc1Cl	1	9	-3	0	0	·	·
